# Assay outcomes (PubChem BioAssay)
# An excerpt weighted towards active compounds, which were near 2.2% of everything screened.
# GLP1R inv ag = inverse agonists of human GLP-1 receptor; P43220; HEK293 GLP-1R CRE-luciferase, luminescence, 24 h; GLP-1R form is constitutively active; Potency, µM (doses to about 38.3 µM), for the others: top-dose activity change, negative = inhibition, most hits filed as inhibitors; 410,000 compounds, 1.6% hits; AID 624417; note: potency is the fitted concentration of half-maximal effect; % is set by controls: 0 for no effect and ±100 for the full control effect; nearly all actives have a fitted effect of over 55% in size
# Target sequence (P43220 whole entry, looked up): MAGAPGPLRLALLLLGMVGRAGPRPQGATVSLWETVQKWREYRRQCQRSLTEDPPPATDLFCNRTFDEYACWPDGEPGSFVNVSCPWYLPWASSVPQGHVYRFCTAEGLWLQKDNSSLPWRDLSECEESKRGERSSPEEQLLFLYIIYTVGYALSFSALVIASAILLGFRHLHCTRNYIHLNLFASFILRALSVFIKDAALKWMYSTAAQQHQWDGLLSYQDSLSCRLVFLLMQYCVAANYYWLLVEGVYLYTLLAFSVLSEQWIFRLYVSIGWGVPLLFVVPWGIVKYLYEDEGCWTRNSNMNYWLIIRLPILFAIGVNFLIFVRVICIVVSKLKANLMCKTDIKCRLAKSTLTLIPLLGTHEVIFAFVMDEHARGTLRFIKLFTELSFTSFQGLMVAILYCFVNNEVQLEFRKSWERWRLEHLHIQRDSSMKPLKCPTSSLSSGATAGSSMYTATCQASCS
#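 Readout was luciferase luminescence, measured 12 min after detection reagent at room temperature. Beforehand, GLP-1R reporter HEK293 cells had sat 12 h, then received compounds for 24 hr at 37 deg C.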
# CCT modulator = cytosolic chaperonin activity modulation; purified chaperonin ATPase assay, HTRF ADP detection, 30 min; activity change, % (test concentration not listed), hits read low; 360,000 compounds, 0.3% hits; AID 651819; in the data active = activity change below about -30%; note: % is set by controls: 0 for no effect and ±100 for the full control effect
#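 TRiC (40 or 20 nM final, by batch activity) in 30 mM Tris pH 7.4, 100 mM KCl, 5 mM MgCl2, 1 mM DTT was treated with compound at 76 uM single dose, then 10 uM ATP, 30 min at 37 °C. ADP was read by HTRF Transcreener.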
# MmCpn inh = inhibitors of Methanococcus maripaludis chaperonin TRiC (MmCpn). 330,000 compounds, 0.031% hits. purified Mm-Cpn ATPase, ADP Transcreener TR-FRET. Potency, µM (highest dose often 76.9 µM), inactives show at the highest dose activity, negative = inhibition, usual class: inhibitors. AID 504842; note: potency is the fitted concentration of half-maximal effect; % is set by controls: 0 for no effect and ±100 for the full control effect; nearly all actives have a fitted effect of over 80% in size
#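 ATPase turnover read by TR-FRET ADP competition (Eu cryptate antibody/ADP-d2, 665/590 nm): 10uM ATP final, 25nM Mm-CPN final, 30 min 37degC after 10-min compound preincubation, pH 7.4 Tris/KCl/MgCl2/DTT buffer.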
# HEK293 tox = cytotoxic in the GLP-1 receptor inverse agonist counter-screen. HEK293 cAMP-luciferase reporter cells, luminescence, 24 h. Potency, µM (top dose mostly 38.3 µM), for the others: top-dose activity change, negative = inhibition, actives largely listed as inhibitors. 410,000 compounds, 0.13% hits;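 note: loss of luciferase light is scored as toxicity; potency is the fitted concentration of half-maximal effect; % is set by controls: 0 for no effect and ±100 for the full control effect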
#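 Seeding density was 200 cells/uL; after overnight-length (12 h) culture, 23 nL compounds went on for 24 h at 37 °C. Readout used a luciferase detection reagent, luminescence taken after 12 min at room temperature.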
# GLP1R ag = GLP-1 receptor (human) agonism; P43220; HEK293 GLP-1R CRE-luciferase, luminescence, 4-6 h; cells express a hypersensitive GLP-1R form; Potency, µM (highest dose often 45.6 µM), for the others: at the highest dose activation, most hits filed as activators; 380,000 compounds, 0.007% hits; AID 624172; note: potency is the fitted concentration of half-maximal effect; % of control where 0% means no effect
# uPA generation = inhibitors of cell surface uPA generation | cell surface uPA generation assay, qHTS | Potency, µM (doses to about 38.3 µM), for inactives: at the highest dose activity change, negative = inhibition, most hits filed as inhibitors | 330,000 compounds, 0.31% hits; active = well fitted inhibition curve with a large enough effect; inconclusive = small, poorly fitted or top-dose-only effect; inactive = no such curve, though single readings can be large or run the other way; tested in mouse RAW 264.7 cells; note: potency is the fitted concentration of half-maximal effect; % is set by controls: 0 for no effect and ±100 for the full control effect; nearly all actives have a fitted effect of over 55% in size
# Starred values were filed as active, the others as inactive; ? = inconclusive; / = no result shown; ! = a repeat was not active. Unless noted, calls come from the whole dose curve; as a rule, active = well fitted curve in the direction sought with a large enough effect; inconclusive = small, poorly fitted or top-dose-only effect, or another doubt; inactive = no such curve, though single readings can be large; an effect the other way counts as inactive or inconclusive.
SMILES,GLP1R inv ag,CCT modulator,MmCpn inh,HEK293 tox,GLP1R ag,uPA generation
CC(=O)NC1C(=O)N(CCN2CCOCC2)c2ccc(Cl)cc21 (stereo not drawn),10.6%,-30.0*,-6.5%,1.6%,-0.1%,3.4%
CNC(=S)N/N=C(\C)c1cccc(C(F)(F)F)c1,?,-1.8,0.6%,?,12.7%,-3.8%
COc1cccc(OC)c1C(=O)NC(C)C12CC3CC(CC(C3)C1)C2 (stereo not drawn),8.91µM*,0.7,-2.7%,2.9%,-5.0%,0.8%
Cc1nc2ccc(S(=O)(=O)NC(CC(C)C)C(=O)NCc3ccc(Cl)cc3)cc2s1 (stereo not drawn),-29.2%,/,/,-1.3%,/,/
CN(C)CCOC(c1ccc(Cl)cc1)c1ccccn1 (stereo not drawn),5.4%,-51.1*!,0.3%,0.9%,-3.3%,-9.7%
O=C(Nc1cccc(C(F)(F)F)c1)c1cnn(-c2cccc(F)c2)c1C1CCNCC1,?,/,/,-9.7%,/,/
Cc1ccc(CNC(=O)c2c3c(nc4ccccc24)C(=O)N(C2CCCCC2)C3)cc1,11.2µM*,/,/,-5.3%,/,/
COC(=O)c1c(NC(=O)CSc2nnc(-c3ccco3)n2Cc2ccccc2)sc(C)c1C,12.6µM*,2.3,-2.8%,0.0%,-0.5%,11.1%
Cc1c2cnn(CC(=O)N3CCCCC3)c(=O)c2c(C)n1Cc1ccc(Cl)cc1,-6.4%,/,/,2.2%,/,/
O=C(NCCc1cn2ccccc2n1)c1cc(COc2ccc3ncccc3c2)on1,12.6µM*,0.9,-1.9%,-4.0%,1.0%,-25.1%
CCCn1c(SCc2nc(-c3ccccc3OCC)no2)nnc1-c1ccc(Cl)cc1,10µM*,/,/,-14.3%,/,/
O=C1/C(=C\c2ccccc2)SC(=S)N1CCC(=O)N1CCCCC1CCO (stereo not drawn),?,-2.3,1.1%,?,0.5%,3.2%
Cc1cc(C)cc(NC(=O)C(OC(=O)c2cccs2)c2ccccc2)c1 (stereo not drawn),10µM*,2.4,1.4%,3.2%,7.7%,9.4%
CCc1c(C)sc(NC(=O)c2cc(-c3ccc(OC)cc3)on2)c1C#N,21.2%,/,/,0.0%,/,/
OCCNc1nc(Nc2ccccc2)nc(Nc2ccccc2)n1,?,2.0,1.5%,2.6%,20.1%,0.5%
CC(C)Cc1nnc(NC(=O)c2cccc(S(=O)(=O)N3CCN(C)CC3)c2)s1,6.6%,-1.3,-1.5%,0.3%,-0.9%,-7.9%
Cc1occc1C(=O)Nc1nnc(C(F)(F)F)s1,-2.4%,1.0,-7.2%,3.7%,3.4%,-15.0%
CCCCOc1ccc(CSCCNC(=S)Nc2ccccc2)cc1,1.78µM*,0.2,-0.1%,3.16µM*,-4.2%,-8.5%
CC1Cn2c(C(=O)NCCc3ccc(Cl)cc3)cc3cccc(c32)S1 (stereo not drawn),?,/,/,6.1%,/,/
S=C(c1ccc(-c2ccc(Cl)cc2Cl)o1)N1CCCC1,1.7%,-1.0,-4.8%,0.8%,-2.9%,3.9%
CCCC12CN3CC(C)(CN(C1)C31CCCCC1)C2=O,-22.2%,-48.0*,0.1%,-6.3%,-16.3%,6.1%
CCCCCn1c(CCCNC(=O)c2ccc(Cl)cc2)nc2ccccc21,-15.4%,/,/,18.3%,/,/
c1cnc(N2CCN(c3ncc4c(n3)CCNC4)CC2)nc1,16.0%,/,/,-12.6%,/,/
O=C(NN=C1CCCC1)c1[nH]c2ccc(Br)cc2c1-c1ccccc1,5.01µM*,-0.9,-13.3%,?,25.6%,-14.0%
O=C1C=C(c2cc3ccccc3s2)CCC1,2.51µM*,1.8,/,-29.9%,-7.8%,-16.8%
Cc1cc(C)c(S(=O)(=O)N2CCN(C(=O)c3ccc(-n4nc(C)c(Cl)c4C)cc3)CC2)c(C)c1,7.08µM*,-0.8,/,6.8%,1.2%,-21.9%
OCc1cccc(-c2cnc3c(Nc4cccc(OC(F)(F)C(F)F)c4)nccn23)c1,12.6µM*,-1.0,/,-19.1%,-21.8%,/
